# Results reported in PubChem BioAssay (NCI).
# Values joined by “and” are separate entries in the source; they are usually repeats but may differ in a detail not shown here. Equal entries are not always repeated. About 83,000 compounds went through this panel and 20% of them were active in at least one assay; those are over-represented in the sample as a whole.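 Activity criterion: percent growth below 10, measured after cells in 96-well plates were exposed to a single compound concentration for 48 hours.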 Active and inactive are the calls of the source.
# Assays:
# Assay in all cases: NCI-60 one-dose screen, 48 h (100 = growth as untreated, 0 = no growth, -100 = all killed)
# Settings in all cases: 10 µM unless noted
# HCT-15 colon = tested on: HCT-15 colon
# SNB-75 CNS = tested on: SNB-75 CNS
# SNB-19 CNS = tested on: SNB-19 CNS
# U251 CNS = tested on: U251 CNS
# PC-3 prostate = tested on: PC-3 prostate
# SK-MEL-5 melanoma = tested on: SK-MEL-5 melanoma
# UACC-62 melanoma = tested on: UACC-62 melanoma
# LOX IMVI melanoma = tested on: LOX IMVI melanoma
# SK-MEL-28 melanoma = tested on: SK-MEL-28 melanoma
# HT29 colon = tested on: HT29 colon
SMILES,growth (HCT-15 colon),growth (SNB-75 CNS),growth (SNB-19 CNS),growth (U251 CNS),growth (PC-3 prostate),growth (SK-MEL-5 melanoma),growth (UACC-62 melanoma),growth (LOX IMVI melanoma),growth (SK-MEL-28 melanoma),growth (HT29 colon)
O=C(NC(CSSCC(NC(=O)OCc1ccccc1)C(=O)O)C(=O)O)OCc1ccccc1 (stereo not given),90.9% (inactive) and 98.4% (inactive),78.4% (inactive) and 90.8% (inactive),93.2% (inactive) and 104% (inactive),84.2% (inactive) and 97.5% (inactive),90.5% (inactive) and 73.1% (inactive),90% (inactive) and 102% (inactive),91.5% (inactive) and 102% (inactive),103% (inactive) and 95% (inactive),96.6% (inactive) and 104% (inactive),
Cc1cc(NC(=O)NC(=O)c2ccccc2N(C)C)ccc1Oc1ncc(Br)cn1,-31% (active) and 31% (inactive),-28.2% (active) and 12.9% (inactive),29.2% (inactive) and 42.7% (inactive),,-10.1% (active) and 25.9% (inactive),2.16% (active) and 0.678% (active),30.4% (inactive) and 37% (inactive),27.3% (inactive) and 49.7% (inactive),68.1% (inactive),-15.9% (active) and 17% (inactive)
O=C(O)c1cccc(Br)c1,108% (inactive) and 102% (inactive),91.5% (inactive) and 99.7% (inactive),108% (inactive) and 105% (inactive),103% (inactive) and 90.7% (inactive),95% (inactive) and 97.6% (inactive),104% (inactive) and 109% (inactive),103% (inactive) and 102% (inactive),95.8% (inactive) and 99.3% (inactive),112% (inactive) and 115% (inactive),
CCCCCc1cc[n+](CC(=O)c2ccccc2)cc1,99.4% (inactive) and 103% (inactive),92.6% (inactive),93.4% (inactive) and 107% (inactive),,85.6% (inactive) and 91.1% (inactive),96% (inactive) and 89.5% (inactive),98.7% (inactive) and 101% (inactive),93.8% (inactive) and 98.6% (inactive),128% (inactive) and 109% (inactive),99.7% (inactive) and 105% (inactive)
COc1ccc([N+](=O)[O-])cc1OC,96.3% (inactive) and 98.9% (inactive),98% (inactive),102% (inactive) and 107% (inactive),,94.1% (inactive) and 102% (inactive),104% (inactive) and 106% (inactive),104% (inactive) and 107% (inactive),98.2% (inactive) and 101% (inactive),95.9% (inactive) and 107% (inactive),
COc1ccc2nccc(Cl)c2c1,109% (inactive),91.1% (inactive),103% (inactive),,95.3% (inactive),102% (inactive),89.6% (inactive),97.9% (inactive),110% (inactive),104% (inactive)
CC(C)(C)OC(=O)CC1(O)CCCCC1,105% (inactive),90.8% (inactive),106% (inactive),,96.8% (inactive),95.7% (inactive),103% (inactive),,105% (inactive),111% (inactive)
O=C(O)COc1ccccc1F,113% (inactive),94.4% (inactive),107% (inactive),,82.6% (inactive),95% (inactive),101% (inactive),96.5% (inactive),112% (inactive),
CC1CCC(=O)N1c1ccc(N)cc1 (stereo not given),108% (inactive),97.4% (inactive),97.8% (inactive),,94.4% (inactive),98.9% (inactive),100% (inactive),95.1% (inactive),107% (inactive),
O=C1c2cccnc2-c2ncccc21,111% [100 µM] (inactive),93.8% [100 µM] (inactive),102% [100 µM] (inactive),100% [100 µM] (inactive),96.4% [100 µM] (inactive),103% [100 µM] (inactive),102% [100 µM] (inactive),,119% [100 µM] (inactive),
Nc1c(S(=O)(=O)O)cc(Br)c2c1C(=O)c1ccccc1C2=O,107% (inactive) and 114% (inactive),86.7% (inactive) and 90.7% (inactive),111% (inactive) and 107% (inactive),102% (inactive) and 105% (inactive),92% (inactive) and 84.9% (inactive),99.6% (inactive) and 90.8% (inactive),108% (inactive) and 104% (inactive),102% (inactive) and 103% (inactive),109% (inactive) and 113% (inactive),
COC(=O)c1nc(N)nc(C(=O)OC)c1C(=O)c1cccc2ccccc12,102% (inactive),104% (inactive),103% (inactive),108% (inactive),97% (inactive),98.9% (inactive),97.2% (inactive),95.3% (inactive),106% (inactive),
C/C(CC(C)C)=N/NC(N)=S,79.4% (inactive),99.3% (inactive),107% (inactive),,93.4% (inactive),99.5% (inactive),105% (inactive),,106% (inactive),56.1% (inactive)
CCc1ccccc1-n1[nH]c(C)c(C=N)c1=O,98.3% (inactive),101% (inactive),104% (inactive),109% (inactive),94.7% (inactive),104% (inactive),101% (inactive),99.1% (inactive),110% (inactive),
Nc1ccccc1SC(CC(=O)c1ccccc1)c1cccc([N+](=O)[O-])c1 (stereo not given),66.3% (inactive) and 49.4% (inactive),74.9% (inactive) and 78.1% (inactive),89.8% (inactive),,75% (inactive) and 71.6% (inactive),96.3% (inactive),85.5% (inactive) and 94% (inactive),,96% (inactive) and 102% (inactive),11.5% (inactive) and 30.2% (inactive)
Cc1ccc2cccc([N+](=O)[O-])c2n1,105% (inactive) and 96.9% (inactive),106% (inactive) and 79.5% (inactive),109% (inactive) and 99% (inactive),105% (inactive) and 103% (inactive),99.7% (inactive) and 102% (inactive),99.1% (inactive) and 105% (inactive),102% (inactive),100% (inactive) and 94.8% (inactive),109% (inactive) and 111% (inactive),
O=C1C=CC(=O)N1Cc1ccco1,11.6% (inactive),101% (inactive),91% (inactive),,81.6% (inactive),86.4% (inactive),86.4% (inactive),76.6% (inactive),113% (inactive),34.1% (inactive)
Cc1c(Cl)c(C)c(Cc2c(C)c(Cl)c(C)c(Cl)c2O)c(O)c1Cl,5.02% (active),25% (inactive),10.6% (inactive),8.95% (active),8.74% (active),-69.7% (active),18.2% (inactive),,26.1% (inactive),
CC(=O)c1cccc(OC(=O)c2ccccc2)c1,127% (inactive),101% (inactive),97.2% (inactive),103% (inactive),90.9% (inactive),108% (inactive),91.1% (inactive),87.4% (inactive),92.1% (inactive),
Clc1ccc2sc(-c3ccccc3)nc2c1,100% (inactive),67.7% (inactive),97.6% (inactive),105% (inactive),88% (inactive),91% (inactive),86.2% (inactive),,106% (inactive),
COc1ccc(/C=C/C(=O)O)cc1OC,106% (inactive) and 103% (inactive),96.5% (inactive) and 103% (inactive),102% (inactive) and 107% (inactive),100% (inactive) and 103% (inactive),95.1% (inactive) and 98.3% (inactive),98% (inactive) and 97.9% (inactive),98.9% (inactive) and 97.5% (inactive),100% (inactive) and 98.9% (inactive),111% (inactive) and 115% (inactive),
